We go through 16 compounds from PubChem BioAssay (NCATS).

Assay [1] in a line: qHTS of pediatric cancer cell lines to identify multiple opportunities for drug repurposing: Confirmatory screen for BT-37 cells (AID 1347117). Also: potency is read from the fitted curve at half-maximal effect.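 Also: viability measured after 48 h of compound exposure; nearly all actives have a fitted effect of over 55% in size.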 Summed up: (§1)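 Viability after 48 h compound treatment at 37C, 500-1,000 cells/well, read as ATP luminescence with CellTiter-Glo. Primary screens used 11-point (MIPE, 0.78 nM-46 µM) or 8-point (NPC, 0.59 nM-46 µM) final concentrations; follow-up screens used 11-point dilutions.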
(In general: Quantitative high-throughput screening tests each substance at several concentrations.)

A short description of assay [2]: qHTS of pediatric cancer cell lines to identify multiple opportunities for drug repurposing: Confirmatory screen for TC32 cells (AID 1347118).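 Also: cells exposed to compound for 48 h before the read; nearly all actives have a fitted effect of over 65% in size.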 Also: potency is read from the fitted curve at half-maximal effect. The essentials: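 Luminescent ATP read-out (CellTiter-Glo) of metabolically active TC32 cells after 48 h exposure. Concentration-response curves came from 11-point (MIPE, 0.78 nM–46 µM) or 8-point (NPC, 0.59 nM–46 µM) primary titrations; follow-up used 11 points.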

Assay [3] is described as follows: qHTS of pediatric cancer cell lines to identify multiple opportunities for drug repurposing: Confirmatory screen for control Hh wild type fibroblast cells (AID 1347121). Also: nearly all actives have a fitted effect of over 70% in size. Also: potency is read from the fitted curve at half-maximal effect. The essentials: as §1
Assay [4] in a line: qHTS of pediatric cancer cell lines to identify multiple opportunities for drug repurposing: Confirmatory screen for U-2 OS cells (AID 1347122). Also: nearly all actives have a fitted effect of over 65% in size. Also: potency is read from the fitted curve at half-maximal effect. Summed up:
as §1

Assay [5] is described as follows: qHTS of pediatric cancer cell lines to identify multiple opportunities for drug repurposing: Confirmatory screen for Rh41 cells (AID 1347123).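 Also: 48 h compound exposure; nearly all actives have a fitted effect of over 60% in size.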 Also: potency is read from the fitted curve at half-maximal effect. Summed up: as §1
Assay [6] in a line: qHTS of pediatric cancer cell lines to identify multiple opportunities for drug repurposing: Confirmatory screen for RD cells (AID 1347124).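 Also: cells exposed to compound for 48 h before viability readout; nearly all actives have a fitted effect of over 65% in size.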 Also: potency is read from the fitted curve at half-maximal effect. Summed up: as §1
Assay [7] can be described thus: qHTS of pediatric cancer cell lines to identify multiple opportunities for drug repurposing: Confirmatory screen for Rh18 cells (AID 1347125). Also: nearly all actives have a fitted effect of over 55% in size. Also: potency is read from the fitted curve at half-maximal effect. Summed up:
as §1

Assay [8] can be described thus: qHTS of pediatric cancer cell lines to identify multiple opportunities for drug repurposing: Confirmatory screen for Rh30 cells (AID 1347126). Also: nearly all actives have a fitted effect of over 55% in size. Also: potency is read from the fitted curve at half-maximal effect. Summed up: as §1
Assay [9] can be described thus: qHTS of pediatric cancer cell lines to identify multiple opportunities for drug repurposing: Confirmatory screen for OHS-50 cells (AID 1347128).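 Also: compound exposure lasted 48 h at 37 degrees C; nearly all actives have a fitted effect of over 55% in size.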 Also: potency is read from the fitted curve at half-maximal effect. Summed up:
as §1

Assay [10] can be described thus: qHTS of pediatric cancer cell lines to identify multiple opportunities for drug repurposing: Confirmatory screen for SK-N-SH cells (AID 1347129).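 Also: cells exposed to compound for 48 h before viability read; nearly all actives have a fitted effect of over 60% in size.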 Also: potency is read from the fitted curve at half-maximal effect. The essentials: as §1
Assay [11] has as its system Zika virus NS2B-NS3 protease. The experiment in a line: Primary screen GU AMC qHTS for Zika virus inhibitors (AID 1347154). Also: nearly all actives have a fitted effect of over 70% in size. Also: potency is read from the fitted curve at half-maximal effect. The essentials: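 Unlinked Zika NS2B hydrophilic domain–NS3 protease complex at 25 nM in 10 mM Tris-HCl pH 8.0, 0.01% Tween 20, with an AMC peptide substrate. Fluorescence change (340/450 nm) over 15 min at room temperature, normalized to controls, fitted to 4-parameter Hill.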

The nature of assay [12]: qHTS of pediatric cancer cell lines to identify multiple opportunities for drug repurposing: Confirmatory screen for Saos-2 cells (AID 1347127). Also: nearly all actives have a fitted effect of over 60% in size. Also: potency is read from the fitted curve at half-maximal effect. The essentials:
as §1

For assay [13], the system named is Zika virus NS2B-NS3 protease (unlinked). As to the kind of experiment: Optimization of GU AMC qHTS for Zika virus inhibitors: Unlinked NS2B-NS3 protease assay (AID 1347151). Also: nearly all actives have a fitted effect of over 80% in size. Also: potency is read from the fitted curve at half-maximal effect. The essentials: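 Unlinked protease (25 nM final); buffer 10 mM Tris-HCl pH 8.0 + 0.01% Tween 20; AMC substrate; 15 min RT, dark; Δfluorescence normalized to no-inhibitor/no-enzyme controls; 4-parameter Hill fit.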

Assay [14] relates to Zika virus NS2B-NS3 protease (unlinked complex). The experiment in a line: Primary screen GU Rhodamine qHTS for Zika virus inhibitors: Unlinked NS2B-NS3 protease assay (AID 1347159). Also: nearly all actives have a fitted effect of over 60% in size. Also: potency is read from the fitted curve at half-maximal effect. The essentials: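 Percent inhibition came from the 15-min rise in Rhodamine110 fluorescence (1.5 microM substrate, ~15% conversion), normalized to no-inhibitor and no-enzyme wells and Hill-fitted. Unlinked protease, 25 nM, pH 8.0 Tris buffer; compounds up to 114 microM, 15-min preincubation.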

Assay [15] can be described thus: qHTS of pediatric cancer cell lines to identify multiple opportunities for drug repurposing: Confirmatory screen for MG 63 (6-TG R) cells (AID 1347119). Also: nearly all actives have a fitted effect of over 55% in size. Also: potency is read from the fitted curve at half-maximal effect. Summed up:
as §1

Assay [16] in a line: Confirmatory screen GU Rhodamine qHTS for Zika virus inhibitors qHTS (AID 1347157). Also: nearly all actives have a fitted effect of over 70% in size. Summed up: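 Noncovalent NS2B hydrophilic domain/NS3 protease complex (25 nM final) in 10 mM Tris-HCl pH 8.0, 0.01% Tween 20, preincubated 15 min with compounds (up to 114 microM), then 1.5 microM Rhodamine110 substrate. Fluorescence change over 15 min fitted to 4-parameter Hill.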
In assay [17] the target is N-terminal Xaa-Pro-Lys N-methyltransferase 1 (Homo sapiens) (UniProt Q9BV86). As to the kind of experiment: qHTS Assay for Inhibitors of N-terminal methyltransferase 1 (NTMT1): LOPAC validation of the NTMT1 SAHH-coupled ThioGlo3 Assay (AID 1347143).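 Also: SAH from peptide methylation measured as thiol fluorescence via SAHH coupling and ThioGlo3; nearly all actives have a fitted effect of over 70% in size.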 Summed up:
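Steps: dispense 125nM NTMT1; pin-transfer test compounds at several concentrations, with 1uM RCC1-6 peptide as control; incubate 1 min; start with reagent holding 100uM SAM, 10uM SAHH, 15uM ThioGlo3; read at 0 and 30 min.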

Inconclusive results are not listed. Active and inactive are the calls of the source. Calls follow the shape of the dose curve; as a rule, active = well fitted curve in the direction sought with a large enough effect; inconclusive = small, poorly fitted or top-dose-only effect, or another doubt; inactive = no such curve, though single readings can be large; an effect the other way counts as inactive or inconclusive.

N-terminal Xaa-Pro-Lys N-methyltransferase 1 (Homo sapiens), sequence (Q9BV86 whole entry, looked up): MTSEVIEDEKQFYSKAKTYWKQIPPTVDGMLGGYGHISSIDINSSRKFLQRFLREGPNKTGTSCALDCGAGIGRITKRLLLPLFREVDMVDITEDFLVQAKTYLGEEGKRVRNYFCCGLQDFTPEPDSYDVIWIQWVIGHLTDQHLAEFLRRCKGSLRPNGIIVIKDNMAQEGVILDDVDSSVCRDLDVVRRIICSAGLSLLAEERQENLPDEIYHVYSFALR

Consider `CS(=O)(=O)c1ccc([C@@H](O)[C@@H](CO)NC(=O)C(Cl)Cl)cc1`, for which the Potency entry in assay [1], in [2], in assay [3], in assay [4], in assay [5] and in assay [6] was “inactive” in each case. Further, the Potency entry in [7], in assay [8], in [9], in [10] and in assay [11] was “inactive” throughout.

On to `CNC(=O)c1cc(Oc2ccc(NC(=O)Nc3ccc(Cl)c(C(F)(F)F)c3)cc2)ccn1`, for which the Potency in [1] is 23.3 µM (active); in [2], 18.5 µM (active); in assay [9], 18.5 µM (active); in [10] it was 20.9 µM (active); in assay [13], 9.87 µM (active); in [14], 8.91 µM (active). The Potency result in [12] and in [11] was “inactive” in each case.

For `CCOC(=O)[C@H](CCc1ccccc1)N[C@H]1CS[C@H](c2cccs2)CN(CC(=O)O)C1=O`, the Potency result in [1], in assay [15], in assay [3], in assay [4], in [5] and in assay [6] was “inactive” each time. Besides, the Potency result in [7], in [8], in assay [12], in assay [10] and in [11] was “inactive” each time. For the same compound, in assay [2], the Potency is 8.27 µM (active).

Turning to `O=NN(CCCl)C(=O)NC1CCCCC1`, the Potency result in assay [1], in [2], in [15], in assay [3], in assay [4] and in [5] was “inactive” in each case. Also, the Potency result in assay [6], in [7], in [8], in assay [9], in assay [10] and in assay [11] was “inactive” in each case.

Turning to `Nc1[nH]c(=O)ncc1F`, the Potency result in assay [1], in assay [2], in assay [15], in assay [3], in assay [4] and in assay [5] was “inactive” throughout. For the same compound, the Potency entry in [6], in assay [7], in [8], in assay [9], in assay [10] and in assay [11] was “inactive” each time.

As for `CN(C)c1ccc(C(=C2C=CC(=[N+](C)C)C=C2)c2ccc(N(C)C)cc2)cc1`, the Potency was 1.17 µM (active) in assay [1]; 0.928 µM (active) in assay [2]; 827 nM (active) in assay [15]; 1.04 µM (active) in assay [3]; 1.85 µM (active) in [4]; 0.522 µM (active) in assay [5]. In addition, the Potency in [6] was 928 nM (active); in assay [7], 1.47 µM (active); in assay [8], 1.17 µM (active); in [12], 1.31 µM (active); in assay [9], 3.69 µM (active); in assay [10], 1.32 µM (active). In assay [11], the Potency entry is “inactive”.

For `COc1ccc(-c2ccc3cc(C(=O)O)ccc3c2)cc1C12CC3CC(CC(C3)C1)C2`, the Potency was 7.37 µM (active) in assay [1], 2.08 µM (active) in assay [2] and 0.0827 µM (active) in assay [4]. Moreover, the Potency result in assay [3], in [5], in assay [7], in assay [10] and in [11] was “inactive” each time. Further, the compound was classed as inactive in assay [16].

Take `COc1cc2c(Nc3ccc(Br)cc3F)ncnc2cc1OCC1CCN(C)CC1`: the Potency result in [1], in assay [2], in [15], in assay [3], in assay [4] and in assay [7] was “inactive” each time. The Potency entry in assay [12], in [11] and in assay [14] was “inactive” throughout. In addition, the Potency in assay [5] was 16.5 µM (active); in assay [10], 16.6 µM (active).

For `CNCC[C@H](Oc1cccc2ccccc12)c1cccs1`, the Potency entry in assay [1], in assay [3], in assay [4], in assay [7], in [8] and in [12] was “inactive” each time. Besides, the Potency result in assay [11] was “inactive”. In addition, the Potency in [2] was 7.37 µM (active); in assay [15], 26100 nM (active).

Turning to `COc1cc([C@@H]2c3cc4c(cc3[C@H](O)[C@H]3COC(=O)[C@H]23)OCO4)cc(OC)c1OC`, the Potency in assay [1] is 0.0522 µM (active); in assay [2], 0.0737 µM (active); in assay [15] it was 32.9 nM (active); in assay [4] it was 0.0737 µM (active); in [6], 41.4 nM (active); in assay [12], 0.0414 µM (active). Besides, the Potency entry in assay [3], in [7], in [8], in assay [10] and in assay [11] was “inactive” in each case.

Consider `CN1CCCC(n2nc(Cc3ccc(Cl)cc3)c3ccccc3c2=O)CC1` (centres undefined), for which the Potency was 23.3 µM (active) in [1], 26.1 µM (active) in [2], 8.27 µM (active) in assay [5] and 20.9 µM (active) in assay [10]. The Potency result in assay [15], in [3], in [4], in assay [8], in assay [12] and in assay [11] was “inactive” in each case.

For the compound `CC1CC2C3CCC4=CC(=O)C=C[C@]4(C)[C@@]3(F)[C@@H](O)C[C@]2(C)[C@@]1(O)C(=O)CO` (some centres undefined), the Potency result in assay [1], in assay [2], in [15], in assay [3], in assay [4] and in assay [5] was “inactive” throughout. For the same compound, the Potency result in [6], in assay [7], in [12], in assay [9], in assay [10] and in assay [17] was “inactive” throughout. For the same compound, the Potency result in assay [13] and in assay [11] was “inactive” throughout.

Turning to `COc1cc2nc(N3CCCN(C)CC3)nc(NC3CCN(Cc4ccccc4)CC3)c2cc1OC`, the Potency in assay [1] is 20.8 µM (active); in assay [2] it was 11.7 µM (active); in assay [5], 0.261 µM (active); in assay [6], 657 nM (active); in [8] it was 0.147 µM (active); in assay [9], 18.5 µM (active). In addition, the Potency in [10] is 8.33 µM (active); in assay [13], 21.2 µM (active); in assay [11], 27.1 µM (active). Moreover, the Potency result in [15], in assay [3] and in assay [17] was “inactive” each time.

With `C[C@@H]1C[C@H]2[C@@H]3CCC4=CC(=O)C=C[C@]4(C)[C@@]3(Cl)[C@@H](O)C[C@]2(C)[C@@]1(OC(=O)c1ccco1)C(=O)CCl`, the Potency was 0.369 µM (active) in assay [1]; 0.928 µM (active) in assay [2]; 3.29 µM (active) in assay [4]; 1.04 µM (active) in assay [5]; 20.8 µM (active) in [7]; 4.14 µM (active) in [12]. Besides, the Potency in [9] was 11.7 µM (active); in [10], 14.8 µM (active). Further, the Potency entry in [3] and in [11] was “inactive” in each case.

As for `CNS(=O)(=O)CCc1ccc2[nH]cc(C3CCN(C)CC3)c2c1`, the Potency result in assay [1], in assay [15], in assay [3], in assay [4], in assay [5] and in [6] was “inactive” each time. The Potency result in assay [7], in assay [8], in [12], in assay [9], in assay [10] and in assay [17] was “inactive” throughout. Moreover, the Potency entry in [13], in assay [11] and in [14] was “inactive” throughout. Moreover, the Potency in assay [2] is 13.1 µM (active).

Turning to `CCC(=O)O[C@]1(C(=O)SCF)[C@H](C)C[C@H]2[C@@H]3C[C@H](F)C4=CC(=O)C=C[C@]4(C)[C@@]3(F)[C@@H](O)C[C@@]21C`, the Potency result in assay [1], in assay [2], in assay [15], in [3], in [5] and in assay [12] was “inactive” each time. In addition, the Potency result in [9], in [10] and in assay [11] was “inactive” in each case.
